# According to publication PMC5540273 (PLoS ONE, 2017):
# System: MYLK2
# Details: concentration: 1 μM, replicates: in singlicate; n = 1
# 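Also: KINOMEscan kinase panel screen.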
row,Compound,%Inh [%]
1,COc1ccc(Nc2nccc(N3CCC(NC(=O)C(C)c4ccc(Cl)cc4)CC3)n2)cc1 (stereo not drawn) [GSK1379812],6
2,CCc1ccc(-c2ccc3c(c2)-c2n[nH]cc2S(=O)(=O)N3C)cc1,0
3,CC(=O)c1c(C)c2cnc(Nc3ccc(N4CCNCC4)cn3)nc2n(C2CCCC2)c1=O,6
4,Cn1cncc1C(=O)NC1CCN(c2ccnc(Nc3ccc(F)cc3)n2)C1 (stereo not drawn) [GSK1379717],1
5,CNc1cc(-c2ccc3c(N)n[nH]c3c2)nc(N)n1 [GSK2224810],64
6,CN1c2ccc(-c3ccc(C(N)=O)cc3)cc2-c2[nH]ncc2S1(=O)=O,0
7,COc1ccc(-c2coc3ccc(-c4nnc(C)o4)cc23)cc1,18
8,Cc1ccc(NC(=O)Nc2ccccc2F)cc1-c1ccc(C(=O)Nc2ccncc2)cc1 [GSK1398477],19
9,O=C(Nc1n[nH]c2nc(-c3ccco3)c(Br)cc12)C1CCN(Cc2ccccc2)C1.O=C(O)[C@H](O)[C@@H](O)C(=O)O (stereo not drawn) [SB-742034],89
10,FC(F)(F)c1ccccc1-c1cc(-c2c[nH]nc2-c2ccccn2)ccn1 [GW679396],26
11,COc1nccc(-c2c(-c3ccc(F)cc3)ncn2CCCN2CCOCC2)n1 [SB-282852],56
12,COc1cccc(CNC(=O)NC2CCN(c3ccnc(Nc4ccc(F)cc4)n3)C2)c1 (stereo not drawn) [GSK1379723],0
13,COC(=O)C(NC(=O)NC1CCN(c2ccnc(Nc3ccc(F)cc3)n2)C1)c1ccccc1 (stereo not drawn) [GSK1379712],10
14,CNCc1ccc2nc(NC(=O)c3ccc(C(C)(C)C)cc3)cn2c1,7
15,Cc1ccc(NC(=O)Nc2ccc(Cl)cc2)cc1-c1ccc(C(=O)Nc2ccncc2)cc1 [GSK1398472],0
16,Cn1cncc1-c1cc2c(Nc3ccc(OCc4ccccc4)cc3)ncnc2cn1 [GW281179],10
17,Fc1ccc(-c2nc3n(c2-c2ccncc2)CCS3)cc1 [GI98581],14
18,COc1ccc(CSc2nnc(-c3ccc4ncsc4c3)o2)cc1C(F)(F)F,16

row,Compound,%Inh [%]
1,Cc1ccc(NC(=O)Nc2ccccc2)cc1-c1ccc(C(=O)Nc2ccncc2)cc1 [GSK1398471],0
2,COc1ccc2cc(-c3nc(-c4ccccc4C(C)C)[nH]c3-c3ccncc3)ccc2c1 [SB-660566],15
3,O=C1NC(=O)C(c2ccc(Cl)cc2)=C1Nc1cccc(Cl)c1 [SB-317651],30
4,CC(C)c1cc(-c2ccc3c(N)n[nH]c3c2)nc(N)n1 [GSK2250882],23
5,Cc1c(Cn2c3ccccc3n3c(=O)cc(N4CCOCC4)nc23)cccc1C(F)(F)F [GSK2306394],17
6,COC(=O)C(Cc1ccccc1)NC(=O)NC1CCN(c2ccnc(Nc3ccc(F)cc3)n2)C1 (stereo not drawn) [GSK1379714],0
7,CS(=O)(=O)Cc1ccc(Nc2nccc(-c3c(-c4cccc(NC(=O)C5CCCCC5)c4)nn4ncccc34)n2)cc1 [GSK350559],0
8,Nc1nccc(-c2c(-c3ccc(F)cc3)ncn2C2CCN(Cc3ccccc3)CC2)n1 [SB-219980],0
9,CC(C)c1ccc(O)cc1Nc1ccnc2ccc(C(F)(F)F)cc12 [GW482059],3
10,CNc1nc(-c2ccc3c(N)n[nH]c3c2)cc(N2C[C@@H](C(=O)NC3CCCCC3)OC[C@H]2C)n1 [GSK2375584],0
11,CCn1c(-c2ccccc2)nc2cnccc21 [SB-733416],0
12,CCCCc1nn2ncccc2c1-c1ccnc(NC2CC2)n1 [GW684374],0
13,Nc1cccc(-c2ccc3c(N)n[nH]c3c2)n1 [GSK2192730],90
14,CS(=O)(=O)CCNCc1nc(-c2ccc3ncnc(Nc4ccc(OCc5ccccc5)c(Cl)c4)c3c2)cs1.Cl [GW582764],3
15,COc1cccc(NC(=O)Nc2ccc(C)c(-c3ccc(C(=O)Nc4ccncc4)cc3)c2)c1 [GSK1398474],4
16,CC[C@@H]1CO[C@H](C(=O)Nc2ccccc2)CN1c1cc(-c2ccc3c(N)n[nH]c3c2)nc(NC)n1 [GSK2376236],8
17,COc1ccc(CSc2nnc(-c3ccc4nccn4c3)o2)cc1C(F)(F)F,8
18,Nc1ncnc2occ(-c3ccc4c(c3)CCN4C(=O)Cc3cc(F)ccc3F)c12 [GSK2645446],27

# System: MYLK4
# Details: concentration: 1 μM, replicates: in singlicate; n = 1
row,Compound,%Inh [%]
1,COc1ccc(Nc2nccc(N3CCC(NC(=O)C(C)c4ccc(Cl)cc4)CC3)n2)cc1 (stereo not drawn) [GSK1379812],6
2,CCc1ccc(-c2ccc3c(c2)-c2n[nH]cc2S(=O)(=O)N3C)cc1,0
3,CC(=O)c1c(C)c2cnc(Nc3ccc(N4CCNCC4)cn3)nc2n(C2CCCC2)c1=O,0
4,Cn1cncc1C(=O)NC1CCN(c2ccnc(Nc3ccc(F)cc3)n2)C1 (stereo not drawn) [GSK1379717],0
5,CNc1cc(-c2ccc3c(N)n[nH]c3c2)nc(N)n1 [GSK2224810],56
6,CN1c2ccc(-c3ccc(C(N)=O)cc3)cc2-c2[nH]ncc2S1(=O)=O,0
7,COc1ccc(-c2coc3ccc(-c4nnc(C)o4)cc23)cc1,14
8,Cc1ccc(NC(=O)Nc2ccccc2F)cc1-c1ccc(C(=O)Nc2ccncc2)cc1 [GSK1398477],7
9,O=C(Nc1n[nH]c2nc(-c3ccco3)c(Br)cc12)C1CCN(Cc2ccccc2)C1.O=C(O)[C@H](O)[C@@H](O)C(=O)O (stereo not drawn) [SB-742034],25
10,FC(F)(F)c1ccccc1-c1cc(-c2c[nH]nc2-c2ccccn2)ccn1 [GW679396],0
11,COc1nccc(-c2c(-c3ccc(F)cc3)ncn2CCCN2CCOCC2)n1 [SB-282852],0
12,COc1cccc(CNC(=O)NC2CCN(c3ccnc(Nc4ccc(F)cc4)n3)C2)c1 (stereo not drawn) [GSK1379723],0
13,COC(=O)C(NC(=O)NC1CCN(c2ccnc(Nc3ccc(F)cc3)n2)C1)c1ccccc1 (stereo not drawn) [GSK1379712],13
14,CNCc1ccc2nc(NC(=O)c3ccc(C(C)(C)C)cc3)cn2c1,1
15,Cc1ccc(NC(=O)Nc2ccc(Cl)cc2)cc1-c1ccc(C(=O)Nc2ccncc2)cc1 [GSK1398472],0
16,Cn1cncc1-c1cc2c(Nc3ccc(OCc4ccccc4)cc3)ncnc2cn1 [GW281179],0
17,Fc1ccc(-c2nc3n(c2-c2ccncc2)CCS3)cc1 [GI98581],0
18,COc1ccc(CSc2nnc(-c3ccc4ncsc4c3)o2)cc1C(F)(F)F,1

row,Compound,%Inh [%]
1,Cc1ccc(NC(=O)Nc2ccccc2)cc1-c1ccc(C(=O)Nc2ccncc2)cc1 [GSK1398471],3
2,COc1ccc2cc(-c3nc(-c4ccccc4C(C)C)[nH]c3-c3ccncc3)ccc2c1 [SB-660566],4
3,O=C1NC(=O)C(c2ccc(Cl)cc2)=C1Nc1cccc(Cl)c1 [SB-317651],0
4,CC(C)c1cc(-c2ccc3c(N)n[nH]c3c2)nc(N)n1 [GSK2250882],39
5,Cc1c(Cn2c3ccccc3n3c(=O)cc(N4CCOCC4)nc23)cccc1C(F)(F)F [GSK2306394],0
6,COC(=O)C(Cc1ccccc1)NC(=O)NC1CCN(c2ccnc(Nc3ccc(F)cc3)n2)C1 (stereo not drawn) [GSK1379714],13
7,CS(=O)(=O)Cc1ccc(Nc2nccc(-c3c(-c4cccc(NC(=O)C5CCCCC5)c4)nn4ncccc34)n2)cc1 [GSK350559],0
8,Nc1nccc(-c2c(-c3ccc(F)cc3)ncn2C2CCN(Cc3ccccc3)CC2)n1 [SB-219980],0
9,CC(C)c1ccc(O)cc1Nc1ccnc2ccc(C(F)(F)F)cc12 [GW482059],0
10,CNc1nc(-c2ccc3c(N)n[nH]c3c2)cc(N2C[C@@H](C(=O)NC3CCCCC3)OC[C@H]2C)n1 [GSK2375584],0
11,CCn1c(-c2ccccc2)nc2cnccc21 [SB-733416],2
12,CCCCc1nn2ncccc2c1-c1ccnc(NC2CC2)n1 [GW684374],52
13,Nc1cccc(-c2ccc3c(N)n[nH]c3c2)n1 [GSK2192730],72
14,CS(=O)(=O)CCNCc1nc(-c2ccc3ncnc(Nc4ccc(OCc5ccccc5)c(Cl)c4)c3c2)cs1.Cl [GW582764],0
15,COc1cccc(NC(=O)Nc2ccc(C)c(-c3ccc(C(=O)Nc4ccncc4)cc3)c2)c1 [GSK1398474],3
16,CC[C@@H]1CO[C@H](C(=O)Nc2ccccc2)CN1c1cc(-c2ccc3c(N)n[nH]c3c2)nc(NC)n1 [GSK2376236],10
17,COc1ccc(CSc2nnc(-c3ccc4nccn4c3)o2)cc1C(F)(F)F,21
18,Nc1ncnc2occ(-c3ccc4c(c3)CCN4C(=O)Cc3cc(F)ccc3F)c12 [GSK2645446],7
